# KLF5 inhibitor: suppresses KLF5 promoter-driven expression; 0.23% of 290,000 active; inhibition, % at 5 µM; AID 1700; DLD-1 KLF5 promoter-luciferase reporter, luminescence;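 active = inhibition above a per-plate limit of that plate's mean compound inhibition plus 3 SD, cut at about 60% in these data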;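 note: 0% = DMSO wells and 100% = LY294002 at 200 µM; higher means less KLF5 promoter-driven luciferase light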
# BaF3 parental: parental Ba/F3 viability inhibition as JAK2V617F counter-screen; inhibition, % at 5.6 µM; AID 1486; CellTiter-Glo ATP luminescence; 1.1% of 220,000 active;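 active = inhibition above a per-campaign cutoff, the mean inhibition of all tested compounds plus 3 SD, cut at about 27% in these data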;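 note: 0% = DMSO wells and 100% = JAK Inhibitor I control wells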
# Ba/F3 V617F tox: reduce viability of Ba/F3 cells dependent on JAK2V617F | 1.1% of 220,000 active | Ba/F3 EpoR-JAK2V617F viability, ATP luminescence | AID 1446 | inhibition, % at 5.6 µM;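 active = inhibition above the campaign mean plus 3 SD over all tested compounds, cut at about 24% in these data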;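 note: cytokine-independent growth of Ba/F3 cells driven by EpoR plus mutant JAK2; 0% = DMSO-treated cells and 100% = JAK inhibitor I control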
# IEC-6 cytotox: counter-screen for KLF5 inhibitors: cytotoxicity in IEC-6 cells. IEC-6 cytotoxicity, luminescence viability. inhibition, % at 5 µM. 0.78% of 290,000 active. AID 1825; in the data active = inhibition above about 22%;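 note: 0% = plate median of test compound wells and 100% = cytotoxic reference compound wells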
# APP transl inh: APP translation inhibition; SH-SY5Y APP 5'UTR-luciferase reporter, luminescence; inhibition, % at 2 µM; 0.82% of 190,000 active; AID 1285;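 active = inhibition above a set limit, derived from the sample mean plus 3 SD, cut at about 45% in these data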
# BaF3 tox 2: parental Ba/F3 viability inhibition for JAK2V617F counter-screen; shares compounds with Ba/F3 V617F tox; CellTiter-Glo luminescence; cells kept alive by added IL-3; inhibition, % at 5.6 µM; 31% of 580 active; AID 1520;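 active = cell growth inhibition above the hit limit set in the earlier mutant JAK2 cell screen, cut at about 27% in these data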;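 note: plate controls were DMSO-treated cells for no effect and JAK Inhibitor I control wells for full effect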
# JAK2V617F confrm: confirmation: loss of viability in JAK2V617F-dependent Ba/F3 cells | Ba/F3 EpoR-JAK2V617F viability, CellTiter-Glo luminescence | AID 1521 | 66% of 580 active | inhibition, % at 5.6 µM | shares compounds with Ba/F3 V617F tox;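 active = mean inhibition above the hit cutoff derived in the earlier primary screen, cut at about 25% in these data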;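 note: 0% = DMSO-treated cells and 100% = JAK inhibitor I control wells; higher means lower luminescence from reduced cell ATP and viability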
# Active calls of the source: *; . = no result shown. Hits are enriched below; roughly 1.9% of the tested compounds scored in any of these assays.
SMILES,KLF5 inhibitor,BaF3 parental,Ba/F3 V617F tox,IEC-6 cytotox,APP transl inh,BaF3 tox 2,JAK2V617F confrm
COc1cc(OC)c2cc(C(=O)N/N=C/c3cccc(OC)c3O)[nH]c2c1,39,-3,0,3,.,.,.
Cc1csc(Nc2nc(N)c(C(=O)Nc3ccccc3)o2)n1,-94,.,.,4,.,.,.
O=C(c1ccccc1)C(CCC(CN1CCOCC1)C(=O)c1ccccc1)CN1CCOCC1 (stereo not given),-14,4,44*,9,90*,19,100*
O=C(NCc1cccc(Cl)c1)C1CCCN(c2ncnc3c2nc2n3CCCCC2)C1 (stereo not given),-23,.,.,0,.,.,.
CCN(CC)CCOC(c1ccccc1)c1ccc(C)cc1 (stereo not given),-47,3,1,-2,2,.,.
CC1CCN(c2oc(-c3ccc(F)cc3)nc2C#N)CC1,-36,.,.,6,.,.,.
COc1ccc(C(=O)Nc2sc3c(c2C#N)CCN(C(C)=O)C3)cc1,-14,10,4,4,-8,.,.
O=S(=O)(Nc1ccc(N2CCCCC2)cc1)c1ccc(F)cc1,-17,0,-2,1,.,.,.
CCC1=Nc2cc(C(=O)NCCN3CCOCC3)ccc2Sc2ccccc21,-23,.,.,-1,.,.,.
Cc1[nH]c2ccc(F)cc2c1CCN(Cc1ccncc1)C(=S)Nc1cccc(F)c1,-23,25,27*,4,21,29*,47*
CC(=O)Nc1ccc(/C(C)=N/NC(=O)c2ccc(F)cc2)cc1,-26,6,0,-1,2,.,.
CC(C)Cc1nnc(NC(=O)CCC(=O)N2CCN(c3ccc(F)cc3)CC2)s1,-12,.,.,-9,.,.,.
CC1(C)CC(=O)c2cnc(NC(=O)CCc3ccccc3)nc2C1,1,-1,95*,-1,14,-6,-8
O=C(Nc1cccc(NC(=O)c2cccs2)c1)c1ccc([N+](=O)[O-])o1,-5,0,39*,64*,.,8,72*
O=C(/C=C1\NC2(CCCC2)Cc2ccccc21)C(=O)N/N=C/c1ccc(O)c(O)c1,4,3,45*,4,31,12,95*
Cc1c(Cc2ccccc2)c(=O)oc2c(O)c(O)ccc12,-3,1,44*,4,-4,2,64*
Cc1ccc2nc(-c3cccc(NS(C)(=O)=O)c3)cc(-c3ccccc3)c2c1,-22,14,3,2,7,.,.
Cc1oc2c(O)c(O)ccc2c(=O)c1-c1cnn(-c2ccccc2)c1,1,0,45*,1,-18,23,99*
O=C(Nc1ccc(Br)cc1)c1cnc[nH]1,-89,.,.,-2,.,.,.
Cc1cc(C)nc(NN2C(=O)C=CC2=O)n1,-29,.,.,7,.,.,.
COc1ccc(Nc2ncnc3ccc(Br)cc23)cc1OC,-26,.,.,-2,.,.,.
CCOC(=O)N1CCC(=NNC(=O)c2ccccc2F)CC1,-42,10,4,9,-9,.,.
COc1ccc([N+](=O)[O-])cc1N(CC(=O)NCCSc1ccc(C)cc1)S(C)(=O)=O,-28,-3,3,-2,4,.,.
CC(C)(C)c1ccc(OCC(=O)O/N=C(\N)c2ccncc2)cc1,-73,.,.,2,.,.,.
CC1C(=O)C(C)C(c2cccc(Br)c2)NC1c1cccc(Br)c1 (stereo not given),-4,.,.,-14,.,.,.
SMILES,KLF5 inhibitor,BaF3 parental,Ba/F3 V617F tox,IEC-6 cytotox,APP transl inh,BaF3 tox 2,JAK2V617F confrm
CCC(C)N1C(=O)S/C(=C/c2ccc3c(c2)n(C)c(=O)n3C)C1=O (stereo not given),-32,4,67*,2,-2,-3,16
Cc1ccc(N(CC(=O)Nc2cc(Cl)ccc2Oc2ccccc2)S(C)(=O)=O)cc1C,-6,2,26*,8,0,-4,3
COc1cccc(/C=C/C(=O)OCC(=O)Nc2ccc(N3CCOCC3)cc2)c1OC,10,1,42*,2,-12,-4,-5
COc1ccc(-c2ccc(SC)nn2)cc1,4,25,24*,20,-114,32*,30*
N/C(=N\OC(=O)c1ccc(Cl)cc1[N+](=O)[O-])c1ccccn1,-111,.,.,7,.,.,.
CCCc1ccc(C(=O)NNc2ccc(F)cc2)cc1,-14,1,93*,-1,.,5,5
Cc1ccc2c(CC(=O)NCc3ccco3)coc2c1C,-6,14,35*,15,14,25,21
COc1ccc(NC(=S)NNC(=O)Cn2nc(C(F)F)cc2C(F)F)cc1,-7,-1,0,-3,-2,.,.
Cc1cc(NC(=S)N(Cc2cccc(Br)c2)CC2CCC(C(=O)O)CC2)ccc1Cl (stereo not given),2,25,29*,2,-22,27*,38*
O=C(Nc1cccc([N+](=O)[O-])c1)c1cc2ccccc2cc1O,-60,7,24*,-3,.,64*,75*
Cn1c(=N)n(CC(O)c2cccc3ccccc23)c2ccccc21 (stereo not given),6,-7,41*,10,-4,-1,28*
Fc1ccc(CSc2ncnc3sc4c(c23)CCCC4)cc1,-27,2,99*,-4,-3,-3,0
COc1ccc(CCC(=O)Nc2cc(Cl)ccc2N2CCN(C)CC2)cc1,-21,1,33*,-2,-4,-5,2
S=c1[nH]cc(-c2ccccc2)n1-c1ccccc1,4,2,-2,-13,9,.,.
COCCOC(=O)c1c(C)oc2ccc(OS(C)(=O)=O)cc12,2,5,-2,2,7,.,.
COc1ccccc1N1CCN(C(=O)C2CCN(C(=O)c3ccc(C(C)(C)C)cc3)CC2)CC1,-25,.,.,-3,.,.,.
CC(C)c1c(C(=O)N/N=C/c2ccc3c(c2)OCO3)nnn1-c1nonc1N,-40,.,.,-1,.,.,.
c1ccc(-c2nc(-c3ccccn3)no2)cc1,26,25,25*,18,-64,29*,12
Cc1cc(C)n(-c2ccc(NC(=O)C3CCN(Cc4ccccn4)CC3)cc2)n1,-16,.,.,6,.,.,.
CC(C)(C)SCCNC(=O)CN(c1ccccc1)S(=O)(=O)c1ccccc1,-1,-2,-2,2,-2,.,.
NNC(=O)c1ccc(CSc2cccc3cccnc23)cc1,-10,2,1,0,-22,.,.
COc1ccc2nc(NC(=O)CN3CCOCC3)sc2c1,-23,5,83*,-1,-5,1,-6
C#CCSc1nsc(SCC#C)c1C#N,-45,6,45*,-1,7,-4,72*
Oc1ccccc1OCCOc1ccccc1OCCOc1ccccc1O,-9,22,26*,0,-4,26,71*
CCN(CC)S(=O)(=O)c1cccc(-n2c(O)c(C=Nc3ccccc3C(=O)O)c3ccccc3c2=O)c1,-21,10,26*,17,.,9,55*
COc1cc2c(cc1OC)-c1cc(N3CCCc4ccccc43)nc(=O)n1CC2,-14,15,30*,-2,12,15,61*
O=C(c1ccccc1)N1CCN(c2ncnc3sc4c(c23)CCC4)CC1,-14,6,2,4,-16,.,.

# High-throughput results (PubChem BioAssay)
